Shown are actives, neighbours in structure and some others; about 2.4% of the full set was active somewhere.
D2 antagonist – antagonists of human D2 dopamine receptor. P14416. inhibition, % at 10 µM. HEK293 TREx D2 cells, calcium flux, dopamine EC80. 340,000 tested, 2% active; in the data active = inhibition above about 30%; inactive = below that, where a call was filed
Target sequence (P14416 whole entry, looked up): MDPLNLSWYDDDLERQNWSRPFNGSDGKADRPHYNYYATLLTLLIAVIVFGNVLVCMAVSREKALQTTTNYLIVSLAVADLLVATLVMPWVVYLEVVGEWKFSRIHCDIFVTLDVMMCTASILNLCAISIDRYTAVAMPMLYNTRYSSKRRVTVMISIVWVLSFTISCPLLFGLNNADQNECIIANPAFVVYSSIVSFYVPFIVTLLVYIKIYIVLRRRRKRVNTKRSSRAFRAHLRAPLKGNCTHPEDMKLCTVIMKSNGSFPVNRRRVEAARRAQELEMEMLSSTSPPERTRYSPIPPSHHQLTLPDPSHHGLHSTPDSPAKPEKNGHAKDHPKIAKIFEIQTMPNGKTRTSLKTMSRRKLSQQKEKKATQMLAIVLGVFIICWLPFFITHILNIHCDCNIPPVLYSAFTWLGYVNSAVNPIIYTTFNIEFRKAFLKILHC
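Measurement of antagonist activity uses fluorescent calcium dye in inducible HEK293 T-REx D2 cells: 10 s baseline, compound addition with 180 s read, EC80 dopamine addition with a further 180 s read.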
D2 PAM-1 – positive allosteric modulators of human D2 dopamine receptor; HEK293 T-REx D2, calcium flux, EC20 dopamine potentiation; potentiation, % at 10 µM; AID 485347; 340,000 tested, 0.34% active;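 active = potentiation over 3 SD above the plate norm, cut at about 30% in these data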
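Tetracycline-induced HEK293 T-REx cells force-coupled to calcium signalling expressed D2; compounds were pin-added after a 10 s baseline, read kinetically 180 s, then an EC20 dopamine challenge followed with a further 180 s calcium read.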
D2 ag-1 – D2 dopamine receptor (human) agonism. P14416. HEK293 T-REx D2 cells, calcium flux agonist mode. activation, % at 2 µM. 340,000 tested, 0.53% active;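 active = activation over 3 SD above normal in the single-dose calcium agonist read, cut at about 30% in these data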
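Tetracycline-induced HEK293 Trex cells with D2 receptor force-coupled to calcium signaling, plated overnight at 30 C and loaded with no-wash calcium dye. Calcium flux read kinetically for 180 s after compound addition; responses flag agonists.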
D2 ag-2 – activates the human D2 dopamine receptor | AID 624465 | DiscoveRx PathHunter D2 beta-arrestin, luminescence, 90 min; 100% = 57 uM dopamine signal | activation, % (no concentration beside the values) | 360,000 tested, 0.084% active; in the data active = activation above about 40%; inconclusive = between about 15% and that limit
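DiscoveRx PathHunter D2 beta-arrestin cells (2,100/well) attached overnight, then compound-stimulated 90 min at 37 C in HBSS/10 mM HEPES/0.1% Tween-20 buffer; beta-galactosidase complementation read by luminescence after 1 h at ambient temperature. Dopamine 57 uM final (EC100) as control.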
D2 PAM-2 – human D2 receptor positive allosteric modulation; P14416; DiscoveRx D2 beta-arrestin cells, luminescence, 90 min; 100% = 57 uM dopamine signal; potentiation, % (test concentration not listed); 360,000 tested, 0.23% active; AID 624464; in the data active = potentiation above about 50%; inconclusive = mostly about 30% to 49%
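D2 cells co-treated with compound plus 50 nM dopamine (EC20) for 90 min at 37 deg C to detect potentiation. Beta-arrestin recruitment was read as enzyme-fragment luminescence after 1 h at ambient temperature. Full response was set by 57 uM dopamine.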
A number is an active result; – = inactive; ? = inconclusive; · = no result given; ! = a repeat was not active.

SMILES	D2 antagonist	D2 PAM-1	D2 ag-1	D2 ag-2	D2 PAM-2
COc1ccc(NS(=O)(=O)c2cc3c(cc2C)NC(=O)CO3)c(OC)c1	–	–	38.0!	–	–
O=C(Nc1nc2n(n1)C(c1ccc(F)cc1)C=C(c1ccc(Cl)cc1)N2)c1ccc([N+](=O)[O-])cc1 (configuration not stated)	·	–	·	·	·
CN(C)CC/C=C1\c2cc(F)ccc2CSc2ccccc21	36.8	–	–	–	–
CCOC(=O)C1(CC2CC2)CCN(Cc2ccc3cccc(F)c3n2)CC1	65	–	–	–	–
FC(F)(F)c1ccc(N2CCN(Cc3ccc4c(c3)OCO4)CC2)nc1	–	–	–	–	–
COC(=O)C(C(C)=O)C1=C/C(=N\S(=O)(=O)c2ccc(C)cc2)c2ccccc2C1=O (configuration not stated)	–	–	–	–	50.1
Cc1ccc(CNC(=O)c2cc(-c3ccc(C)cc3)nc3n[nH]c(-c4cccc([N+](=O)[O-])c4)c23)cc1	·	–	–	·	·
CCOc1ccc(CCNC(=O)CCCc2nnc3n(CC(C)C)c(=O)c4sccc4n23)cc1	·	–	–	·	·
Cc1oc(-c2ccccc2F)nc1CS(=O)(=O)CC(=O)NCCCN1CCN(C)CC1	–	–	–	–	–
COc1cccc(C(C(=O)NC2CCCCC2)N(Cc2ccco2)C(=O)c2ccccn2)c1 (configuration not stated)	34.1	–	–	–	–
CN(C1CCCC1)C1CCN(C(=O)CNC(=O)/C=C/c2ccc(F)cc2)CC1	84.8	–	–	–	–
Oc1ccc(Cl)cc1C=Nc1ccccc1Br	–	–	–	–	–
CCOC(=O)N1CCN(C(=O)c2ccc(NS(=O)(=O)c3ccc(F)cc3)cc2)CC1	–	–	–	–	?
CCn1ncc(C2=NOC(C(=O)NCc3ccc(OC)cc3)C2)c1C (configuration not stated)	–	–	31	–	–
COc1ccc(NC(=O)c2c(NCc3ccc(OC)c(OC)c3OC)sc3c2CCC3)c(OC)c1	·	–	·	·	·
CN(C)S(=O)(=O)c1cc(NC(=O)Cn2ccsc2=N)ccc1Cl	–	–	–	–	–
CSc1ccc(C#N)cc1NC(=O)c1ccccc1C	51	–	–	–	–
O=C(CCN1CCOCC1)NNC(=O)c1ccc([N+](=O)[O-])cc1[N+](=O)[O-]	·	·	·	–	58.9
COc1ccc(-c2ccc(-c3nnc(Cc4ccc(OC)c(OC)c4)o3)cc2)cc1	30	–	–	–	–
CCOC(=O)c1c(C)[nH]c(C)c1S(=O)(=O)N(C)CC(=O)N1CCN(c2cccc(Cl)c2)CC1	·	–	–	·	·
CCOc1ccccc1CNC(=O)c1ccc2c(c1)nc1n2CCCCC1	·	–	·	·	·
COc1ccc(-c2cc(C(=O)NC(C)c3ccccn3)c3ccccc3n2)cc1OC (configuration not stated)	–	44	–	–	–
CCOc1ccccc1C(=O)NC(C(=O)Nc1cccc(S(N)(=O)=O)c1)C(C)C (configuration not stated)	33	–	–	–	–
COc1ccc(CCNC(=O)CSC2=NS(=O)(=O)c3ccccc3N2)cc1OC	–	–	–	–	–
COc1cc2[nH]c(C(=O)NCC3CCCO3)cc2c(OC)c1OC (configuration not stated)	55.3	–	–	–	–
SMILES	D2 antagonist	D2 PAM-1	D2 ag-1	D2 ag-2	D2 PAM-2
Cc1cc(C)cc(NC(=S)N(CCCN2CCN(C)CC2)Cc2cccs2)c1	–	·	–	–	–
O=C(Cn1ccc2cc(S(=O)(=O)N3CCCCC3)ccc21)NCCc1ccccc1Cl	·	–	–	·	·
O=C(N/N=C/C(Br)=C\c1ccccc1)c1ccc2nc[nH]c2c1	34.4	–	–	–	–
CN1CCC(NC(=O)c2cccc(Oc3ccccc3)c2)CC1	70	–	–	–	–
COc1ccc(C(C)(C)NC(=O)C2CCC(=O)N(CCCN3CCCC3=O)C2)cc1 (configuration not stated)	33.4	–	–	–	–
Cc1c(Cl)cn2c(=O)cc(CN3CCN(c4ccc(F)cc4)CC3)nc2c1Cl	–	–	32	·	·
O=C(NCCC(=O)N1CCN(c2ccccn2)CC1)c1ccc(Br)cc1	58	–	–	–	–
Cc1nc2c(-c3ccccc3)c(C)nn2c(C)c1CCC(=O)N1CCOCC1	–	32	–	–	–
O=C(NC1CCCC1)C(c1ccc(F)cc1)N(C(=O)Cc1cccs1)c1ccc2c(c1)OCCO2 (configuration not stated)	–	–	–	–	–
COc1cc(C)c(/C=C(\C#N)C(=O)Nc2ccc(C)cc2)cc1C(C)C	75	–	–	–	–
C=CCc1cccc(C=Nc2cc(Br)ccc2O)c1O	–	–	–	?	72.3
CCOc1ccccc1NC(=O)NCCn1c(=O)oc2ccc(C)cc21	·	–	–	·	·
CC(C)Cc1nnc(NC(=O)c2cc(-c3ccccc3)nc3ccccc23)s1	–	30	–	–	–
Cc1ccc(C(=O)COC(=O)c2cccc(NC(=O)c3ccc([N+](=O)[O-])cc3[N+](=O)[O-])c2)cc1	–	–	–	?	122
O=C(COC(=O)c1ccccc1SCC(=O)N1CCCC1)Nc1ccccc1C(F)(F)F	31	–	–	–	–
O=C1COc2cc(S(=O)(=O)CCC(=O)NC3CCCCC3)c(Cl)cc2N1	·	–	–	·	·
CCc1ccc(N(C(=O)CCC(=O)Nc2cc(C)on2)C(C(=O)NC2CCCC2)c2ccco2)cc1 (configuration not stated)	33.5	–	–	–	–
Cc1ccc(-c2c[n+](CC(=O)Nc3ccccc3C)c3n2CCC3)cc1	–	–	–	–	–
c1ccc(-c2onc3cc4c(cc23)OCCO4)cc1	–	–	–	?	117.0
CCOc1ccccc1NC(=O)CSc1nc2cc(OC)c(OC)cc2c2nc(CCn3c(C)nc4ccccc43)nn12	·	–	–	·	·
CC(C)(C)NCCOc1ccc2ccccc2c1	45.4	–	–	–	–
COc1ccc(-c2nnc(SCC(=O)Nc3cc(C)on3)o2)cc1	35.6	–	–	–	–
Cc1cc(NC(=O)CSc2nc(-c3ccco3)cc(C(F)(F)F)n2)n(-c2ccccc2)n1	–	–	–	–	–
Cc1ccc(OCCNCC(O)COc2ccccc2)cc1 (configuration not stated)	45.2	–	–	–	–
Cc1cccc(CSc2cn(CC(=O)N3CCCCC3)c3ccccc23)c1	·	–	–	·	·
SMILES	D2 antagonist	D2 PAM-1	D2 ag-1	D2 ag-2	D2 PAM-2
COc1ccc(S(N)(=O)=O)cc1-c1nnc2c3ccccc3c(C)nn12	30	–	–	–	–
Cc1cccc(NC(=O)c2ccc(CNS(=O)(=O)c3ccc4c(c3)C(C)(C)C(=O)N4C)cc2)c1	·	–	–	·	·
CCCN1C(=O)/C(=C/c2c(N3CCNC(=O)C3CC(=O)OC)nc3c(C)cccn3c2=O)SC1=S (configuration not stated)	43	–	55	·	·
Cc1ccc(NC(=O)C2C3C=CC4(O3)C2C(=O)N(CCN2CCOCC2)C4C(=O)NC2CCCCC2)cc1C (configuration not stated)	–	–	–	–	–
Cc1nc2sc(C(c3ccco3)N3CCN(c4ccccc4)CC3)c(O)n2n1 (configuration not stated)	–	–	–	–	–
COCCNC(=S)N(CCc1c(C)[nH]c2ccc(C)cc12)Cc1cc(OC)c(OC)c(OC)c1	31	–	–	–	–
Cc1ccc(C)c(N2CCN(C(=O)c3cc(S(=O)(=O)N4CCCC4)c[nH]3)CC2)c1	·	–	–	·	·

Assay outcomes as filed in PubChem.
